Where “and” joins values, the source holds several entries; their conditions need not be identical. Identical values can stand only once. Inconclusive results are not listed. Entries that show only a call come without a potency. More than one record can exist for a structure, and the calls need not agree. Calls of active or inactive are those of the source. The call rests on the fitted dose curve; in most records, active means well fitted inhibition curve with a large enough effect in the repeat runs; inconclusive means weak or mixed curves; inactive means no such curve, though single readings can be large or run the other way.
Potency means the concentration at half of the fitted maximal effect.

The target in this experiment is Cytochrome P450 3A4 (Homo sapiens) (UniProt P08684). Briefly: Cytochrome P450 Family 3 Subfamily A Member 4 (CYP3A4) small molecule antagonists: luciferase reporter qHTS assay (AID 1671201). Further: nearly all actives have a fitted effect of over 50% in size. As to conditions: P450-Glo CYP3A4 enzyme, luciferin luminescence, 1 h; series mostly up to 115 µM. An excerpt: National Center for Advancing Translational Sciences [NCATS]
Cytochrome P450 3A4 (Homo sapiens), sequence (P08684 whole entry, looked up): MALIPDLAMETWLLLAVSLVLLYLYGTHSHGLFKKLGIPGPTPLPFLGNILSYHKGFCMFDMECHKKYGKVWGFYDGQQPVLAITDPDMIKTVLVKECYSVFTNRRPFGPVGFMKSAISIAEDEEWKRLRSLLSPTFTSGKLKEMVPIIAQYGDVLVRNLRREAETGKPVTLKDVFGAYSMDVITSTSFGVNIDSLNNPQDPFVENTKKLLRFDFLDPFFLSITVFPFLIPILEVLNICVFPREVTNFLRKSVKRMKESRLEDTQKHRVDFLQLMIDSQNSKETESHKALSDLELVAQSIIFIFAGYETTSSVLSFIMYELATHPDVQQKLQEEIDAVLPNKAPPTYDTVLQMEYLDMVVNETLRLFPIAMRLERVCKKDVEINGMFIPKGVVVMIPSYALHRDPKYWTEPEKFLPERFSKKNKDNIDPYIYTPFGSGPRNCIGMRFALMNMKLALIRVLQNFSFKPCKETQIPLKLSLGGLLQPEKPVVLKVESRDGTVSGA
U.S. Environmental Protection Agency [EPA]
National Institutes of Environmental Health Sciences [NIEHS]
National Toxicology Program [NTP]
U.S. Food and Drug Administration [FDA]
Cytochrome P450 (CYP) enzymes are membrane-bound hemeproteins that play a key role in metabolism of drugs and xenobiotics. Evaluation of the effect of chemicals on CYP isozymes is useful to minimize the adverse drug reactions and toxicities in drug development process. Tox21 chemicals were tested for their effect on CYP enzyme activities by using P450-Glo (TM) screening systems (Promega Corporation, Madison, WI). These systems provide a luminescent method containing proluciferin substrates and are converted to luciferin products by CYP isozymes. The luciferin products formed are detected with a luciferin detection reagent, and the amount of light produced is proportional to CYP activity. P450-Glo (TM) CYP3A4 screening system (Catalog. No. V9910) was used to detect the compounds that interfere in CYP3A4 activity. The positive control compound used for CYP3A4 assay is ketoconazole (Sigma-Aldrich, St. Louis, MO).
Tox21 Assay Protocol Summary:
Two ul of enzyme-substrate mix was dispensed into medium binding white/solid 1536-well plates (Greiner Bio-One North America Inc., Monroe, NC) using a BioRaptr Flying Reagent Dispenser (FRD, Beckman Coulter, Brea, CA). Compounds dissolved in DMSO and positive control (ketoconazole) were transferred to the assay plates at 23 nl using a Pintool station (Wako, San Diego, CA). The assay plates were incubated at room temperature for 10 min. Then 2 ul of NADPH regeneration solution was added to each well of the assay plates using an FRD and incubated at room temperature for 1 h. The reaction was stopped by adding 4 ul of detection reagent using an FRD and after 20 min incubation at room temperature the luminescence signal was measured using a ViewLux plate reader (Perkin Elmer, Shelton, CT). Data were expressed as relative luminescence units.
A general note: A reporter such as luciferase makes a cellular process visible.
As to `O=C1O[C@H](CO)[C@@H](O)[C@H](O)[C@H]1O`, the Potency entry was “inactive”.

In the case of `C/C=C(C)/C=C/C=C(C)C`, the Potency was 31.3 µM (active) and 35.6 µM (active).

Consider `O=C1CCCCC1`, for which the Potency result is “inactive”.

Take `CCCCC(CC)COC(=O)/C=C\C(=O)OCC(CC)CCCC` (stereo not given): the Potency is 5.64 µM (active).

As for `CCCCC/C=C\C/C=C\CCCCCCCC(=O)OC`, the Potency entry was “inactive and 7.1 µM (active)”.

Regarding `CCCCCCCCCCCCOCC1CO1` (stereo not given), the Potency entry was “inactive”.

In the case of `CC1=C(CC(=O)O)c2cc(F)ccc2/C1=C\c1ccc(S(C)=O)cc1` (stereo not given), the Potency entry was “inactive”.

In the case of `CCCCC(CC)COC(C)=O` (stereo not given), the Potency entry is “inactive”.

As to `O=C(Cl)c1c(Cl)c(Cl)c(C(=O)Cl)c(Cl)c1Cl`, the Potency entry was “inactive”.

Turning to `C[C@@H]1O[C@@H](OC[C@H]2O[C@@H](Oc3c(-c4ccc(O)c(O)c4)oc4cc(O)cc(O)c4c3=O)[C@H](O)[C@@H](O)[C@@H]2O)[C@H](O)[C@H](O)[C@H]1O`, the Potency result is “inactive”.

For the compound `C=CC(=O)OCCCCCCCC(C)C`, the Potency result is “inactive”.

For `Cc1ccc(C(=O)O)o1`, the Potency result is “inactive”.

As for `CCC(C)C=O` (stereo not given), the Potency entry was “inactive”.

Turning to `O=C(c1ccc(O)cc1)c1ccc(O)cc1O`, the Potency is 7.18 µM (active) and 22.4 µM (active).

Turning to `Cc1ccc(N)c(S(=O)(=O)O)c1`, the Potency entry was “inactive”.

Regarding `CCC(=O)O`, the Potency result was “inactive”.

In the case of `CCCCCCOC(C)=O`, the Potency entry was “inactive”.

As for `OCC#CCO`, the Potency entry is “inactive”.

Regarding `O=C(O)c1ccc([N+](=O)[O-])cc1`, the Potency result is “inactive”.

With `CCOC(=O)/C=C\C(=O)OCC`, the Potency entry is “inactive”.

Regarding `OCC1CCCO1` (stereo not given), the Potency result was “inactive”.

In the case of `CC(C)n1c(/C=C/[C@@H](O)C[C@@H](O)CC(=O)O)c(-c2ccc(F)cc2)c2ccccc21`, the Potency result is “inactive”.

For `CCCCCCCCC`, the Potency result is “inactive”.

Take `COC(=O)c1ccc(C(=O)OC)cc1`: the Potency entry is “inactive”.

Take `CC1=CC[C@H]2C[C@@H]1C2(C)C`: the Potency result was “inactive”.

As for `COC(=O)Nc1nc2ccc(Sc3ccccc3)cc2[nH]1`, the Potency entry is “inactive”.

With `Oc1ccc(OCc2ccccc2)cc1`, the Potency result was “inactive”.

Turning to `OC[C@@H](O)[C@H](O)[C@H](O)[C@@H](O)CO`, the Potency result is “inactive”.

As for `Oc1c(Cl)cc(Cl)c(Cl)c1Cl`, the Potency result was “inactive”.

For `CCCCNC(N)=O`, the Potency result is “inactive”.

In the case of `CCc1ccccc1O`, the Potency is 31.6 µM (active) and inactive.

In the case of `Cc1ccc(C)c(C)c1`, the Potency entry was “inactive”.

In the case of `Cc1cc(O)cc(C)c1Cl`, the Potency entry is “inactive”.

As to `CCCCCCCCCCCCN`, the Potency entry was “inactive”.

Turning to `CCCCC(CC)C(=O)OCCOCCOCCOC(=O)C(CC)CCCC` (stereo not given), the Potency is 7.18 µM (active) and 8.94 µM (active).

Consider `C=C(C)C(=O)OCCCCCCCCCCCC`, for which the Potency result is “inactive”.

Regarding `CC1CC(OC(=O)c2ccccc2O)CC(C)(C)C1` (stereo not given), the Potency result was “inactive”.

For the compound `ClC1=C(Cl)C(Cl)(Cl)C(Cl)=C1Cl`, the Potency entry was “inactive”.

For the compound `Cc1cc(Cc2ccc(N)c(C)c2)ccc1N`, the Potency was 894 nM (active) and 2.52 µM (active).

With `Oc1ccc2ccccc2c1N=Nc1ccccc1`, the Potency was 6.33 µM (active) and 20 µM (active).

Source of the values: PubChem BioAssay (Tox21).
